# Assay outcomes as filed in PubChem BioAssay.
# HT1080 IDH1KD tx: qHTS for induction of synthetic lethality in tumor cells producing 2HG: qHTS for the HT-1080-IDH1KD cell line; HT-1080 IDH1 knockdown viability, ATP luminescence, 48 h; Potency, µM (doses to about 46.1 µM), for inactives: at the highest dose activity, negative = toxicity, most hits filed as cytotoxic; actives 2% (n = 360,000); AID 686971, 2013;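 also: potency is read from the fitted curve at half-maximal effect; 0% = DMSO wells and -100% = cell-free medium wells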
#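 Assay cells: HT-1080 with IDH1 knockdown, 750 per well, RPMI/5% FBS. Exposure: 48 h at 37 °C following 2 h pre-incubation. Read: CellTiter-Glo luminescence; fitted concentration-response, curve class assigned.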
# TDP1 cell noCPT: qHTS for Inhibitors of human tyrosyl-DNA phosphodiesterase 1 (TDP1): qHTS in cells in absence of CPT; DT40 Tdp1-/- hTDP1 cells, no CPT, ATP luminescence, 48 h; Potency, µM (highest dose often 46.2 µM), for the others: at the top dose activity change, negative = growth inhibition, actives largely listed as inhibitors; actives 15% (n = 420,000); also: potency is read from the fitted curve at half-maximal effect; nearly all actives have a fitted effect of over 55% in size
#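 Luminescent ATP content (CellTiter-Glo) served as the growth readout. Knockout chicken DT40 cells expressing human TDP1 were exposed to compounds without camptothecin for a minimum 48 hr at 37 °C.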
# IL-1B inflam inh: qHTS for Inhibitors of Inflammasome Signaling: IL-1-beta AlphaLISA Primary Screen; THP-1 LPS/ATP IL-1B secretion, AlphaLISA, 16 h; active compounds read low; activity change, % at 57.5 µM; actives 4.7% (n = 360,000); AID 743279, 2014; in the data active = activity change below about -50%; inconclusive = mostly about -30% to -49%
#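 THP-1 cells pretreated 1 hr with compounds (up to 57.5 uM final), then stimulated with LPS (250 ng/mL final) plus ATP (1.25 mM final); secreted IL-1B measured by AlphaLISA after 16 hr, decreased signal indicating inhibition.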
# HT1080-NT tox: qHTS for induction of synthetic lethality in tumor cells producing 2HG: qHTS for the HT-1080-NT fibrosarcoma cell line. Potency, µM (series often up to 46.1 µM), for the others: top-dose activity, negative = less viability, hits mostly cytotoxic. actives 1.6% (n = 360,000). AID 686970, 2013. HT-1080-NT fibrosarcoma viability, CellTiter-Glo ATP luminescence, 48 h;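 also: NT is the 2HG producing partner of a matched IDH1 knockdown line; potency is read from the fitted curve at half-maximal effect; 0% = DMSO-treated cells and -100% = media-only wells without cells; nearly all actives have a fitted effect of over 55% in size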
#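 750 cells/well, RPMI + 5% FBS; 2 h settle, compound pin-transfer, 48 h at 37 degrees C. CellTiter-Glo 10 min RT, luminescence. Normalized to DMSO and media-only wells.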
# TDP1 cell CPT: qHTS for Inhibitors of human tyrosyl-DNA phosphodiesterase 1 (TDP1): qHTS in cells in presence of CPT; actives 12% (n = 420,000); AID 686979, 2013; Potency, µM (series often up to 46.2 µM), inactives show at the top dose activity change, negative = growth inhibition, usual class: inhibitors; chicken DT40 Tdp1-/-;hTDP1 cells + 20 nM CPT, ATP luminescence, 48 h; also: potency is read from the fitted curve at half-maximal effect; nearly all actives have a fitted effect of over 55% in size
#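 Cell growth measured by CellTiter-Glo luminescence after a minimum 48 h, 37 C compound exposure with 20 nM CPT in Tdp1-knockout DT40 cells stably expressing hTDP1, seeded 400/well; qHTS titration format.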
# ALOX12 inh: Primary qHTS assay for inhibitors of human arachidonate 12S-lipoxygenase (ALOX12): Round 2 | Polyunsaturated fatty acid lipoxygenase ALOX12 (Homo sapiens), P18054 | purified 12hLO, xylenol orange hydroperoxide absorbance | Potency, µM (top dose mostly 108 µM), inactives show at the top dose activity change, negative = inhibition, usual class: inhibitors | actives 1.1% (n = 580,000); also: potency is read from the fitted curve at half-maximal effect
# Target sequence (P18054 whole entry, looked up): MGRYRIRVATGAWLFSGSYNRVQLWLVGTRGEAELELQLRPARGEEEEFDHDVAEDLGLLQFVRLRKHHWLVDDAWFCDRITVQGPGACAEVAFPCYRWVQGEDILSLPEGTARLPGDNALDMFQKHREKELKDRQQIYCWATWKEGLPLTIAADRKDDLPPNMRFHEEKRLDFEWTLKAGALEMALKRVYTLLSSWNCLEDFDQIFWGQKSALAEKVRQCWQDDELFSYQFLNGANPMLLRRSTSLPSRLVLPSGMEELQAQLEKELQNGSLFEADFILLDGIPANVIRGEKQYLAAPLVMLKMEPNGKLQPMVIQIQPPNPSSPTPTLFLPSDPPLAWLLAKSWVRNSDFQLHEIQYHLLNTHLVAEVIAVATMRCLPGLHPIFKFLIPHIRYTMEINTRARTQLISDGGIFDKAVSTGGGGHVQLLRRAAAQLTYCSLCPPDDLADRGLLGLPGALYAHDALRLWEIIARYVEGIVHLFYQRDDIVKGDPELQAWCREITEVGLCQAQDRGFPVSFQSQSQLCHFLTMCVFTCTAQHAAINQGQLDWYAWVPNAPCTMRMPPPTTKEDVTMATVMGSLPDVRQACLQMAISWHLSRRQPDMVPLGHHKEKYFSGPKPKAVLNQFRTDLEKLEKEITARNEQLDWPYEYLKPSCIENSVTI
#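 Purified human 12hLO at 150 nM in 25 mM Hepes, 0.01% Triton X-100, pH 7.0, preincubated 15 min at room temperature with compound. Reaction started with 40 uM arachidonic acid, 30 min at room temperature. Hydroperoxide measured by Fe-xylenol orange, 573/405 nm absorbance ratio.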
# Active calls of the source: *; i = inactive; u = inconclusive; x = not tested or not shown; [ ] = another dose, or the depositor's remark. The sample as a whole holds a higher share of hits than the screen did. Unless noted, calls follow the shape of the dose curve; as a rule, active = well fitted curve in the direction sought with a large enough effect; inconclusive = small, poorly fitted or top-dose-only effect, or another doubt; inactive = no such curve, though single readings can be large; an effect the other way counts as inactive or inconclusive. Unless noted, % is scaled to controls: 0 for no effect and ±100 for the full control effect.
SMILES,HT1080 IDH1KD tx,TDP1 cell noCPT,IL-1B inflam inh,HT1080-NT tox,TDP1 cell CPT,ALOX12 inh
CC(O)c1ccc2c(c1)OCCOCCOCCOCCO2 (stereo not given),x,x,x,x,x,-23.1%
Cc1ccc(NC(=O)c2ccc(N3CCOCC3)c([N+](=O)[O-])c2)cc1S(=O)(=O)N1CCOCC1,-15.4%,7.31µM*,-77.7*,-3.1%,9.2µM*,2.4%
Cc1cccc(C)c1-n1nnnc1C(c1ccnc2ccccc12)N(C)Cc1ccccc1 (stereo not given),10.6%,16.4µM*,24.3,9.1%,u,0.0%
CC(C)C[C@H]1CN=C(Nc2ccccc2)N1CC1CCCCCC1,-25.1%,20.6µM*,-5.5,-18.2%,u,-12.4%
O=C(Nc1ccccc1)Nc1ccccc1Br,0.2%,u,-9.4,-11.6%,14.6µM*,11.2µM*
O=C(NC1CCCCC1)c1c[nH]c2ccc(S(=O)(=O)Nc3ccccc3F)cc2c1=O,x,u,x,x,-0.8%,u
COc1cc(N)c(C(=O)c2nccc3cc(OC)c(OC)cc23)cc1OC,-5.4%,-19.9%,5.5,-4.6%,9.8%,u
O=C(CN1C(=O)NC(c2ccc(Cl)cc2)C2=C1COC2=O)Nc1ccc(Br)cc1F (stereo not given),x,x,x,x,x,4.47µM*
CCOC(=O)Cn1c(=N)n(Cc2ccc(C(C)(C)C)cc2)c2ccccc21,x,13µM*,x,x,u,u
Cc1ccc(C)c(N2CCN(C(=O)c3ccc(N4CCCC4=O)cc3)CC2)c1,-1.8%,16.4µM*,0.0,-3.1%,u,x
CC1(C)CC(NC(=O)c2ccccc2OCc2ccc(Cl)cc2)CC(C)(C)N1,x,x,x,x,x,7.7%
CC(C)[C@@H]1Cc2[nH][nH]c(=O)c2[C@H](CCc2ccccc2)O1,2.0%,u,-1.7,9.5%,-17.3%,-20.4%
CCOC(=O)Cn1c(=O)c2c(nc3n2CCCCN3c2ccc(C)cc2)n(C)c1=O,-2.3%,u,30.6,-4.3%,-19.0%,u
CSc1ccccc1NC(=O)CO/N=C(\C)c1cc2ccccc2o1,-11.3%,u,u,-3.4%,u,9.5%
Cc1cc(C)cc(NC(=O)Cn2ccn3nc4c(c3c2=O)CCCC4)c1,x,x,x,x,x,8.4%
CCC(Oc1ccccc1)C(=O)Nc1ccc(OCc2cc(=O)n3ccc(C)cc3n2)cc1 (stereo not given),x,18.4µM*,x,x,u,-14.2%
COc1ccc(Cn2c(C(=O)O)c(CNCCc3cc(OC)ccc3OC)c3ccc(C)cc32)cc1,x,16.4µM*,x,x,u,-19.2%
COc1cc(/C=N/Nc2ccccn2)ccc1OCC(C)C,-26.6%,10.3µM*,-21.6,-12.9%,u,-9.5%
O=C(N/N=C/c1cc(Br)cs1)c1c[nH]c2ccccc12,0.3%,u,0.0,0.5%,u,8.6%
COCCNC(=O)c1cn2cc(-c3cccc(Cl)c3)n(CC=C(C)C)c(=O)c2n1,x,x,x,x,x,38.9%
CN1CCC(N2CC[C@H](c3nnc(-c4ccccc4F)o3)C2)CC1,x,x,x,x,x,-3.7%[176 µM]
CC(Oc1ccc(F)cc1)C(=O)Nc1ccccc1C(=O)N1CCCCC1 (stereo not given),-7.9%,u,10.6,1.1%[9.24 µM],14.6µM*,-5.0%
Clc1ccc(CCNC(c2nnc(-c3ccccc3)o2)c2ccccc2Cl)cc1 (stereo not given),x,23.1µM*,x,x,18.4µM*,-8.4%
Cc1cc(C)c(C)c(C(=O)c2ccccc2C(=O)O)c1C,-2.2%,3.26µM*,33.6,0.8%,3.66µM*,0.4%
COc1cccc(CN2CC(C(=O)NCCN3CCOC3=O)CCC2=O)c1 (stereo not given),-0.4%,14.2%,-5.6,3.6%,-3.2%,5.1%
SMILES,HT1080 IDH1KD tx,TDP1 cell noCPT,IL-1B inflam inh,HT1080-NT tox,TDP1 cell CPT,ALOX12 inh
Cc1ccc(-c2cc(C(=O)NC(C)C)c3ccccc3n2)cc1C,x,x,x,x,x,-6.5%
COc1ccc(C(=O)N2CCc3nn(C)c(=O)n3CC2)cn1,x,x,x,x,x,12.4%
CCOC(=O)c1c(C)c(C(=O)Nc2ccc3c(c2)OCCO3)c(C)n1CC,u,11.2µM*,16.2,u,10µM*,-9.0%
O=C(Nc1cccc(-c2nc3ccccc3o2)c1)c1cccs1,x,x,x,x,x,16.7%
N#Cc1ccc(C(=O)NC2CCCCC2C(F)(F)F)cc1 (stereo not given),x,x,x,x,x,-21.9%
COc1ccc(-c2cc(C(=O)N(C)Cc3ccc(F)cc3)c3ccccc3n2)cc1OC,-0.8%,u,-7.6,-3.5%,23.1µM*,164.1%
CC(C)n1cc(/C=C2/NC(=O)N(c3cccc(Cl)c3)C2=O)c2ccccc21,u,u,-0.2,-14.1%,25.9µM*,-1.3%
CCOc1ccc(CCN2CN(CC)CNC2=S)cc1OCC,1.2%,20.6µM*,14.3,-3.5%,-18.0%,-7.3%
Cc1ccc(OCc2cc(C(=O)NC(C)Cc3cccc(C)n3)no2)cn1 (stereo not given),-0.1%,7.31µM*,45.6,-2.6%,13µM*,-12.8%
O=C1CCN(S(=O)(=O)c2ccccc2)CCCN(Cc2ccc3[nH]ccc3c2)CCN1,x,x,x,x,x,-4.2%
COc1cc2c(cc1OC)C(c1oc(-c3ccc(-c4cc(Cl)ccc4Cl)o3)cc1C)=NCC2,x,0.355µM*,x,x,1µM*,x
C=CCn1c(O)c(N=NC(=S)Nc2ccc(OC)cc2)c2ccccc21,-20.2%,4.61µM*,9.1,-10.3%,3.66µM*,4.5%
CCCn1cc(NC(=O)c2cc(-c3ccccc3)on2)cn1,u,23.1µM*,0.0,u,u,27.1%
